# Measurements from article PMC7862700, “An all-to-all approach to the identification of sequence-specific readers for epigenetic DNA modifications on cytosine”.
# Columns and labels:
# Test in all cases: DAPPL (digital affinity profiling via proximity ligation, sequencing); 10 mM Tris-HCl pH 7.5, 50 mM NaCl, 1 mM DTT, 4% glycerol, room temperature, 30 min; GST-TFs on glutathione beads, 16-mer random dsDNA library, 0.1% formaldehyde crosslink after washing; high values mean tight binding
# FEV = biological target: T1, FEV (Homo sapiens, UniProt Q99581 1-238); details: protein: recombinant; tags: N-terminal GST; dsDNA, one strand shown
# T1 sequence: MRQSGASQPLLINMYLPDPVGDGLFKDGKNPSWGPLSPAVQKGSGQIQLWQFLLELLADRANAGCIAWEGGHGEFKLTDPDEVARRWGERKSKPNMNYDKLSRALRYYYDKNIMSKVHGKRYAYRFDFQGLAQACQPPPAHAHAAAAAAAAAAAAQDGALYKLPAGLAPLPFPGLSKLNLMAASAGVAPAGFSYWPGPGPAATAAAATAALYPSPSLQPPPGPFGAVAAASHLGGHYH
# Outline: (§1)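 In yeast, human transcription factors were expressed with a GST fusion, then pulled down on glutathione beads and given DNA barcodes. Pooled with a tag-only sample, they were exposed to 200 nmole of a 16-mer random double-stranded DNA library (Tris/NaCl/DTT/glycerol buffer, room temperature, 30 min), washed, crosslinked with 0.1% formaldehyde, proximity-ligated using BsaI/T4 ligase for 1 h at 37 °C, PCR-amplified and read on an Illumina NextSeq500. Each hexamer's frequency of reads for a factor, divided by the matching frequency for the tag-only sample, gives the binding signal.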
# ETV5 = ETV5 (Homo sapiens, UniProt P41161 1-510); details: protein: recombinant; tags: N-terminal GST; dsDNA, one strand shown
# Outline: as §1
# HSF1 = HSF1 (Homo sapiens, UniProt Q00613 1-529); details: protein: recombinant; tags: N-terminal GST; chain copies: 3; dsDNA, one strand shown
# Outline: as §1
# SPIC = biological target: T2, SPIC (Homo sapiens, UniProt Q8N5J4 1-248); details: protein: recombinant; tags: N-terminal GST; dsDNA, one strand shown
# T2 sequence: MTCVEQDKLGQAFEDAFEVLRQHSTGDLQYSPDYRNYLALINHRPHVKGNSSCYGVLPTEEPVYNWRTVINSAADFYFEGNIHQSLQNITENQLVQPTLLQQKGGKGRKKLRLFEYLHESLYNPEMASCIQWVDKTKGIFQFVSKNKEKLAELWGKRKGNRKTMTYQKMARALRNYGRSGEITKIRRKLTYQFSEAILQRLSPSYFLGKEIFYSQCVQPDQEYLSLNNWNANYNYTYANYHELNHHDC
# Outline: as §1
# ELF4 = ELF4 (Homo sapiens, UniProt Q99607 1-663); details: protein: recombinant; tags: N-terminal GST; dsDNA, one strand shown
# Outline: as §1
# ELK4 = biological target: T3, ELK4 (Homo sapiens, UniProt P28324-2 1-405); details: protein: recombinant; tags: N-terminal GST; dsDNA, one strand shown
# T3 sequence: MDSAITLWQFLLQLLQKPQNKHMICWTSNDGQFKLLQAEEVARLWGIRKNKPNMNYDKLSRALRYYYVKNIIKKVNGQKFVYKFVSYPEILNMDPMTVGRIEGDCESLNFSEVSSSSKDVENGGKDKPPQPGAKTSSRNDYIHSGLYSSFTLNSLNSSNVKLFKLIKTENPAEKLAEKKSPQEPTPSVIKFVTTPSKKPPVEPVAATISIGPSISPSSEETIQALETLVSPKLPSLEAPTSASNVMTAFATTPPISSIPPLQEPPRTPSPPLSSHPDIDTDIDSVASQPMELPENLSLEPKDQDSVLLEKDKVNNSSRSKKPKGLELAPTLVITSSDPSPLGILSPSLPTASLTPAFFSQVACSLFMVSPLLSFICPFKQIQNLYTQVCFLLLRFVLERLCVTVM
# Outline: as §1
# ETV2 = biological target: T4, ETV2 (Homo sapiens, UniProt O00321 1-342); details: protein: recombinant; tags: N-terminal GST; dsDNA, one strand shown
# T4 sequence: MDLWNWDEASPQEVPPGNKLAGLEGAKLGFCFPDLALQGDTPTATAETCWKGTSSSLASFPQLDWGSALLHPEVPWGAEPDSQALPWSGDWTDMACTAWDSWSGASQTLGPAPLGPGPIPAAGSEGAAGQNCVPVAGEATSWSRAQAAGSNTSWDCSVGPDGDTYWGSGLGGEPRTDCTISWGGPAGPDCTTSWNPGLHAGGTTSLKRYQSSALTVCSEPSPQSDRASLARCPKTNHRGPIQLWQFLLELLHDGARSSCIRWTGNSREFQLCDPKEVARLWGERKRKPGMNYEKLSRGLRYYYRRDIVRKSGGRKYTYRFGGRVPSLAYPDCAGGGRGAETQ
# Outline: as §1
# ELF3 = biological target: T5, ELF3 (Homo sapiens, UniProt P78545 1-371); details: protein: recombinant; tags: N-terminal GST; dsDNA, one strand shown
# T5 sequence: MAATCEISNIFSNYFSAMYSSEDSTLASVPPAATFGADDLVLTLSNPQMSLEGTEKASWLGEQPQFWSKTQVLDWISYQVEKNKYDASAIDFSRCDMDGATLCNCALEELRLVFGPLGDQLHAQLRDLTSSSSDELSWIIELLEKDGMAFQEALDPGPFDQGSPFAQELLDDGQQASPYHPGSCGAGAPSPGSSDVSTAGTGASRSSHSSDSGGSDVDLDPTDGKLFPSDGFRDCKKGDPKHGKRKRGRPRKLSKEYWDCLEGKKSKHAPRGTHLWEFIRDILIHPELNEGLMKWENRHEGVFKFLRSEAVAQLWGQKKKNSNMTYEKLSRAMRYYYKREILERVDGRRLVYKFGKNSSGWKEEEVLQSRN
# Outline: as §1
# CRX = CRX (Homo sapiens, UniProt O43186 1-299); details: protein: recombinant; tags: N-terminal GST; dsDNA, one strand shown
# Outline: as §1
# ETV1 = ETV1 (Homo sapiens, UniProt P50549 1-477); details: protein: recombinant; tags: N-terminal GST; dsDNA, one strand shown
# Outline: as §1
# ERF = biological target: T6, ERF (Homo sapiens, UniProt P50548 1-548); details: protein: recombinant; tags: N-terminal GST; dsDNA, one strand shown
# T6 sequence: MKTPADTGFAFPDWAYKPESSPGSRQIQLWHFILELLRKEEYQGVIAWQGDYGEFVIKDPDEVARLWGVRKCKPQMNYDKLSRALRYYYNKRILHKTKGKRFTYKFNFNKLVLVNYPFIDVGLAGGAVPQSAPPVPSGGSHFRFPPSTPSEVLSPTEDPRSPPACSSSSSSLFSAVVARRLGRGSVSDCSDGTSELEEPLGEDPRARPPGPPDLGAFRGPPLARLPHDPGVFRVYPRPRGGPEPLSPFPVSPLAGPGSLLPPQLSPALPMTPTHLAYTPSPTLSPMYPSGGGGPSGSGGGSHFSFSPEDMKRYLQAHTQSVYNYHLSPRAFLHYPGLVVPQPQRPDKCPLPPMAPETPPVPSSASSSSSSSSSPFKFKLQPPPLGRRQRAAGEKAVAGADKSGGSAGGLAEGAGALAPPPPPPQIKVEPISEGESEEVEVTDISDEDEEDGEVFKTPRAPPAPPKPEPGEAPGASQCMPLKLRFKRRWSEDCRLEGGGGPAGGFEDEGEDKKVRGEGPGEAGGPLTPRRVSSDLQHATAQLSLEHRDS
# Outline: as §1
# ETV3L = biological target: T7, ETV3L (Homo sapiens, UniProt Q6ZN32 1-361); details: protein: recombinant; tags: N-terminal GST; dsDNA, one strand shown
# T7 sequence: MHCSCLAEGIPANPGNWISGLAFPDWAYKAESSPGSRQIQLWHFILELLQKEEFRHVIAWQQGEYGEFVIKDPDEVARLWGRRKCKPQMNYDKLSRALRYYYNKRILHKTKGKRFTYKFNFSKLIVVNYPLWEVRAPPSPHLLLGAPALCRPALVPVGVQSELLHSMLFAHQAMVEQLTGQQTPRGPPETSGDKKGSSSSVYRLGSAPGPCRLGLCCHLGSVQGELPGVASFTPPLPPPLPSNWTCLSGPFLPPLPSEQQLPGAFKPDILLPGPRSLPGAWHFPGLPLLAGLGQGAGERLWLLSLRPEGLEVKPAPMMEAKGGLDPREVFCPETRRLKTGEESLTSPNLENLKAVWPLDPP
# Outline: as §1
# ETS2 = biological target: T8, ETS2 (Homo sapiens, UniProt P15036 1-469); details: protein: recombinant; tags: N-terminal GST; dsDNA, one strand shown
# T8 sequence: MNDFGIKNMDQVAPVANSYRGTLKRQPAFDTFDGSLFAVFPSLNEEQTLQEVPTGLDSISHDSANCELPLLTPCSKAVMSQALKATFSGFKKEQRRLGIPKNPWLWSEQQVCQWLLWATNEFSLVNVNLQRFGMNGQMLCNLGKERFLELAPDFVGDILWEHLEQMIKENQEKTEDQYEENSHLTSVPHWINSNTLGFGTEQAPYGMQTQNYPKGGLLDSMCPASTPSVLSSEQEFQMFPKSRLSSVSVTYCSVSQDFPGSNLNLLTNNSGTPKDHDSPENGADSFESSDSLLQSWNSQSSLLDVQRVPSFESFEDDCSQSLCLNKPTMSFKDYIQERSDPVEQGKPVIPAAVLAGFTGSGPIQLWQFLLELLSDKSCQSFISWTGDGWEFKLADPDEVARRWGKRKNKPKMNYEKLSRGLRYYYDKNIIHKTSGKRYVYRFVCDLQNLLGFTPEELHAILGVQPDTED
# Outline: as §1
# SPDEF = biological target: T9, SPDEF (Homo sapiens, UniProt O95238 1-335); details: protein: recombinant; tags: N-terminal GST; dsDNA, one strand shown
# T9 sequence: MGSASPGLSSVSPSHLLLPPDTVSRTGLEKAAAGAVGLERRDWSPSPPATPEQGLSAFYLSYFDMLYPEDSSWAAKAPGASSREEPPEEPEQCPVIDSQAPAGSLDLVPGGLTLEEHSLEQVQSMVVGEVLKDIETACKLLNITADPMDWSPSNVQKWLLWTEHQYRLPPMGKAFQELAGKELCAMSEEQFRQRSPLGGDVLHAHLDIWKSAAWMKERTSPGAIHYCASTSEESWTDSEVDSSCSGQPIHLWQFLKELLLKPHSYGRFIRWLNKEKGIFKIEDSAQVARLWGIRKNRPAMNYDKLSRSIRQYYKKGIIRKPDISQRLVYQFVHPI
# Outline: as §1
# ETV7 = biological target: T10, ETV7 (Homo sapiens, UniProt Q9Y603 1-341); details: protein: recombinant; tags: N-terminal GST; dsDNA, one strand shown
# T10 sequence: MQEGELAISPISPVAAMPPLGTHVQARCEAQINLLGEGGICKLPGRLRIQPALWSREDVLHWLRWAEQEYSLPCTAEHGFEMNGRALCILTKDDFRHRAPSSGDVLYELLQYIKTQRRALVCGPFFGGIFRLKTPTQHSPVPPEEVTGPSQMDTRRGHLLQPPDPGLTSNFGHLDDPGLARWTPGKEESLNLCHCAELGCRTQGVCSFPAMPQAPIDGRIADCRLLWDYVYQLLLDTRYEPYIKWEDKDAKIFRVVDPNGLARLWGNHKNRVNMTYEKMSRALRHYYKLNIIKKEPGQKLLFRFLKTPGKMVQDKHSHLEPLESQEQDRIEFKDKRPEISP
# Outline: as §1
# ELF5 = biological target: T11, ELF5 (Homo sapiens, UniProt Q9UKW6-2 1-255); details: protein: recombinant; tags: N-terminal GST; dsDNA, one strand shown
# T11 sequence: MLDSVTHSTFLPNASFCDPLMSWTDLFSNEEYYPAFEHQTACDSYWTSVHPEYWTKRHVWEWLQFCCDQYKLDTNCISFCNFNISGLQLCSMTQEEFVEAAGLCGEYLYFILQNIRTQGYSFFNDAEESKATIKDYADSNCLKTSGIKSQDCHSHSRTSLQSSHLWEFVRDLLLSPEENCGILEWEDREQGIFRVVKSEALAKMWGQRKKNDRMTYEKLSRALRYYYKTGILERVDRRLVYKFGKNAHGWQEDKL
# Outline: as §1
# ETV3 = biological target: T12, ETV3 (Homo sapiens, UniProt P41162-2 1-143); details: protein: recombinant; tags: N-terminal GST; dsDNA, one strand shown
# T12 sequence: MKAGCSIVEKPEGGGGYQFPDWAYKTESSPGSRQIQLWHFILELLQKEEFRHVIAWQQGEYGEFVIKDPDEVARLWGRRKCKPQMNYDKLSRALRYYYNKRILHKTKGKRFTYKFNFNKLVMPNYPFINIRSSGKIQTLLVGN
# Outline: as §1
# ETV6 = ETV6 (Homo sapiens, UniProt P41212 1-452); details: protein: recombinant; tags: N-terminal GST; dsDNA, one strand shown
# Outline: as §1
# Sequence of ETV6 (P41212 whole entry): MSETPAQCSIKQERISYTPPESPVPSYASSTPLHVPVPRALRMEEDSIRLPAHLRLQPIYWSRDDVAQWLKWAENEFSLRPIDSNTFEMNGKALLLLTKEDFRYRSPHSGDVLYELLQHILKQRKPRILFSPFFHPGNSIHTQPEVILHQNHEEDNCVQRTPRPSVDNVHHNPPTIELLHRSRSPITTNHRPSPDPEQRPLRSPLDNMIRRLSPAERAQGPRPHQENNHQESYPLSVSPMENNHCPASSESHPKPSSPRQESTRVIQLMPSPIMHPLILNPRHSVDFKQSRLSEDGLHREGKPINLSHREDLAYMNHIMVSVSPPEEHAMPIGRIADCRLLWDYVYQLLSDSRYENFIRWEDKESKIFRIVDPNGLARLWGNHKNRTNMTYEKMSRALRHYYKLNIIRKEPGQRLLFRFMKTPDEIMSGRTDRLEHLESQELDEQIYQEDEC
# Sequence of CRX (O43186 whole entry): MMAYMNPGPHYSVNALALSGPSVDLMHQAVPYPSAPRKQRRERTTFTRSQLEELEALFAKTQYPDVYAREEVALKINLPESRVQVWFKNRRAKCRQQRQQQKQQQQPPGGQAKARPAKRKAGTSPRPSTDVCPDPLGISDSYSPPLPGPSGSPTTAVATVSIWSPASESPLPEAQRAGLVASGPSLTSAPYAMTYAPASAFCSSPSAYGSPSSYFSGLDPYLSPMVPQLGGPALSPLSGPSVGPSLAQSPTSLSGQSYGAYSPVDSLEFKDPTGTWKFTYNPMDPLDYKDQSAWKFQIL
# Sequence of HSF1 (Q00613 whole entry): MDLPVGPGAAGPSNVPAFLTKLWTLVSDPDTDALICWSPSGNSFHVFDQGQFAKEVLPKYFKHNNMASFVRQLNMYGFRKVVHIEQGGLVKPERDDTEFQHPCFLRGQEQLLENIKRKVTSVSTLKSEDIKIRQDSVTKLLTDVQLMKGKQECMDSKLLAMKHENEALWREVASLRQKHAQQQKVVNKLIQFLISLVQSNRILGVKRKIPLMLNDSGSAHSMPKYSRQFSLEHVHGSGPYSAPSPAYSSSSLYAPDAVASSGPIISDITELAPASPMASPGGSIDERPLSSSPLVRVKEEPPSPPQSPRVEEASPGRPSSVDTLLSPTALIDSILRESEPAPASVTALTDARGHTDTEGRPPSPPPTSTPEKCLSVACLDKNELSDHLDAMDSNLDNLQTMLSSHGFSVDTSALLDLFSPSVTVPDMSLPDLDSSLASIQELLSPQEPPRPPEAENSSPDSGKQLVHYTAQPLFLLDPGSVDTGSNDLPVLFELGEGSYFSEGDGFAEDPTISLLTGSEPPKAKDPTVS
# Sequence of ELF4 (Q99607 whole entry): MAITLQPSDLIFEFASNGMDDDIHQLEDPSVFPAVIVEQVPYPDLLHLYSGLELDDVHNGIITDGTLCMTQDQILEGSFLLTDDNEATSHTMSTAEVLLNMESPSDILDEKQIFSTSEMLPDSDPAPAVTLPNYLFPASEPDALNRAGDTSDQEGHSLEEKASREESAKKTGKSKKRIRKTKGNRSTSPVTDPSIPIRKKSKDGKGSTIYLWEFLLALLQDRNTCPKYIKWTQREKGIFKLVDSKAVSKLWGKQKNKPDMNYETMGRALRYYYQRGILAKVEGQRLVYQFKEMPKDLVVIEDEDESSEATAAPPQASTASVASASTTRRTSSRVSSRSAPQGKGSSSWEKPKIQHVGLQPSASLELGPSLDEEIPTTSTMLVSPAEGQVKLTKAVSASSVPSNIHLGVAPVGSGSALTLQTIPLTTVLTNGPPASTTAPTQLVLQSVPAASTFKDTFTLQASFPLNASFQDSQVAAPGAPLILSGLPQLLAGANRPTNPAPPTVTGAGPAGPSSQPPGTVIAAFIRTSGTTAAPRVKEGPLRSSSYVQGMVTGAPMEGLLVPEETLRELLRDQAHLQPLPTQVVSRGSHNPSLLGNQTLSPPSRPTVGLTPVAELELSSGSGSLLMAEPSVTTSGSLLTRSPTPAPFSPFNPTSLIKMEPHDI
# Sequence of ETV5 (P41161 whole entry): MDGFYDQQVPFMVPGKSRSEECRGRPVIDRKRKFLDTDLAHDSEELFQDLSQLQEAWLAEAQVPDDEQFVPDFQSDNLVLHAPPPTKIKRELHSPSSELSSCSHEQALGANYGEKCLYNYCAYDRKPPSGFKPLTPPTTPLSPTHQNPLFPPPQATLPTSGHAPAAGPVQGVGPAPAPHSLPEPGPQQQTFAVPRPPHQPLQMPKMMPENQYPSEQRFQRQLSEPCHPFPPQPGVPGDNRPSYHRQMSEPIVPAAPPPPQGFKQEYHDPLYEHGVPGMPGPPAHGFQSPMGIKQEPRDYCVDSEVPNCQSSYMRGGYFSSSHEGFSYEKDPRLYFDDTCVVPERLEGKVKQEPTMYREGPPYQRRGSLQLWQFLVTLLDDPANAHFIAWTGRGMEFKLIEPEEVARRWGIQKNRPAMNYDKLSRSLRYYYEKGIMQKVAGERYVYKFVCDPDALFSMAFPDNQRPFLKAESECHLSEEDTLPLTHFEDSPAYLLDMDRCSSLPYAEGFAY
# Sequence of ETV1 (P50549 whole entry): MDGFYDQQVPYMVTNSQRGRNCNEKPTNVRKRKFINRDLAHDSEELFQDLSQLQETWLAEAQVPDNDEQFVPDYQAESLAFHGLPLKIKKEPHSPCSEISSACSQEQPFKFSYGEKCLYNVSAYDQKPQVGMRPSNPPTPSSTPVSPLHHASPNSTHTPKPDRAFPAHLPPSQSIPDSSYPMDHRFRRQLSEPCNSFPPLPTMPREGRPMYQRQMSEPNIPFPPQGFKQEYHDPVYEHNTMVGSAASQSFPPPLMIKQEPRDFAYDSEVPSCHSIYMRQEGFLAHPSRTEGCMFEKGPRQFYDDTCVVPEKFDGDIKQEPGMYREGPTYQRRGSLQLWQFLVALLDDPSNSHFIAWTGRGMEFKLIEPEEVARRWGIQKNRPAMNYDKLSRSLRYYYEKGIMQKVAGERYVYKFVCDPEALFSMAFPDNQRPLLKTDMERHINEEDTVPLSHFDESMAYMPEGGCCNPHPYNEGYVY
sequence,measurement,setting,value
CCTACA,binding signal,FEV,"1.18 fold enrichment (6-mer frequency, TF over GST control)"
same,binding signal,ETV5,"1.26 fold enrichment (6-mer frequency, TF over GST control)"
same,binding signal,HSF1,"1.07 fold enrichment (6-mer frequency, TF over GST control)"
same,binding signal,SPIC,"1.35 fold enrichment (6-mer frequency, TF over GST control)"
same,binding signal,ELF4,"1.22 fold enrichment (6-mer frequency, TF over GST control)"
same,binding signal,ELK4,"1.31 fold enrichment (6-mer frequency, TF over GST control)"
same,binding signal,ETV2,"1.13 fold enrichment (6-mer frequency, TF over GST control)"
same,binding signal,ELF3,"1.13 fold enrichment (6-mer frequency, TF over GST control)"
same,binding signal,CRX,"1.01 fold enrichment (6-mer frequency, TF over GST control)"
same,binding signal,ETV1,"1.16 fold enrichment (6-mer frequency, TF over GST control)"
same,binding signal,ERF,"1.23 fold enrichment (6-mer frequency, TF over GST control)"
same,binding signal,ETV3L,"1.35 fold enrichment (6-mer frequency, TF over GST control)"
same,binding signal,ETS2,"1.19 fold enrichment (6-mer frequency, TF over GST control)"
same,binding signal,SPDEF,"1.17 fold enrichment (6-mer frequency, TF over GST control)"
same,binding signal,ETV7,"1.15 fold enrichment (6-mer frequency, TF over GST control)"
same,binding signal,ELF5,"1.41 fold enrichment (6-mer frequency, TF over GST control)"
same,binding signal,ETV3,"1.29 fold enrichment (6-mer frequency, TF over GST control)"
same,binding signal,ETV6,"1.29 fold enrichment (6-mer frequency, TF over GST control)"
